SARS 3CLpro inh = SARS-CoV 3CLpro protease inhibition | P0C6X7 | recombinant SARS-CoV 3CLpro, quenched FRET peptide cleavage | inhibition, % at 6 µM | 0.14% of 290,000 active; in the data active = inhibition above about 12%
MazF activator = activators of E. coli MazEF toxin-antitoxin RNase; activation, % at 20 µM; P0AE70; 0.32% of 350,000 active; FAM/BHQ RNA-DNA oligo cleavage fluorescence, 5 h; in the data active = activation above about 50%
Target sequence (P0AE70 whole entry, looked up): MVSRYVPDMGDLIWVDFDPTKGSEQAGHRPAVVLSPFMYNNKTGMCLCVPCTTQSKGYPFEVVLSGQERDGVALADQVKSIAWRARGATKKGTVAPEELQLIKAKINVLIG
PfHsp40 rescue = compounds rescuing yeast from Plasmodium falciparum HSP40 toxicity; growth rescue, % at 12.5 µM; S. cerevisiae expressing PfHsp40, growth rescue, ATP luminescence; 0.68% of 340,000 active; in the data active = growth rescue above about 28%, passing the limit was not always enough;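 also: yeast W303a lacking pdr1 and pdr3 grown in galactose medium; growth measured after three days at 30 °C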
VHR inh abs = DUSP3 (human) phosphatase inhibition | P51452 | recombinant VHR phosphatase, pNPP absorbance | inhibition, % at 13.3 µM | 0.52% of 290,000 active | AID 1654; in the data active = inhibition above about 50%
Target sequence (P51452 whole entry, looked up): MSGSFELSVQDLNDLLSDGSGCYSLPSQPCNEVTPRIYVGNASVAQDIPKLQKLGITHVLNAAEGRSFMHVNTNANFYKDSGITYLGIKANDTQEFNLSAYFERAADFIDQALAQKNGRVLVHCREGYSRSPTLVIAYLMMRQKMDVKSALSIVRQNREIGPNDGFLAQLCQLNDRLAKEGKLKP
BH1578 lux ind = inducers of Vibrio cholerae quorum light production without autoinducers; 0.16% of 350,000 active; V. cholerae BH1578 lux reporter, luminescence, 6 h; activation, % at 18.7 µM; AID 588436; in the data active = activation mostly above about 9.7%, no sharp cut-off
BJeLR viability = kills HRASV12-expressing BJeLR cells | BJeLR (HRASV12) viability, CellTiter-Glo ATP luminescence, 48 h | inhibition, % (test concentration not listed) | 0.17% of 300,000 active | AID 1554; in the data active = inhibition above about 50%
Numbers stand for hits; 0 = inactive; ? = inconclusive; - = no result given; + = active, no number. Compounds with a hit are over-represented: about 1.7% of the library has one in this group of screens.

SMILES	SARS 3CLpro inh	MazF activator	PfHsp40 rescue	VHR inh abs	BH1578 lux ind	BJeLR viability
Cc1nc2ccc(C(=O)N3CCN(C(=O)c4ccco4)CC3)cn2c1N(C)C(=O)CCc1ccccc1	-	-	-	-	0	-
CC(=O)Nc1nnc([N+](=O)[O-])s1	-	0	-	-	0	-
O=C(Cc1ccccc1)N/N=C/c1ccc(-c2ccc([N+](=O)[O-])cc2)o1	0	347.7	0	0	0	0
CCOC(=O)C(CC1=CS(=O)(=O)c2ccc(Cl)cc21)(NC(C)=O)C(=O)OCC	-	0	-	-	0	-
COc1ccc(-c2cc3nc(C)cc(N)n3n2)cc1	0	0	0	0	0	51
O=C(/C=C/c1cccc(F)c1)Nc1ccc(S(=O)(=O)Nc2ncccn2)cc1	0	0	0	0	0	0
O=C(Nc1ccc(Br)cc1)Nc1cnccn1	0	0	0	0	0	0
O=C(COC(=O)c1c[nH]c2ccccc12)Nc1ccc(F)cc1	-	0	0	-	0	-
Cc1noc(/C=C/N(C)C)c1S(=O)(=O)N1CCCC(C(=O)NCCC2=CCCCC2)C1 (configuration not stated)	0	0	0	0	0	0
CNc1ncnc2sc(-c3ccccc3)cc12	0	0	0	51.9	0	0
Cc1nn(C)c(C)c1S(=O)(=O)N(CC(=O)NCCCN1CCC(C)CC1)c1ccc(C(C)C)cc1	0	0	0	55.6	0	0
CCC1(CC)NC(=O)N(CC(=O)OCC(=O)NC(=O)c2ccc(Cl)cc2)C1=O	0	0	0	0	0	0
CC(OC(=O)c1nn(C(C)C)c(=O)c2ccccc12)C(=O)Nc1ncc(Cl)cc1Cl (configuration not stated)	0	0	0	59.9	0	0
CC1CCN(C(=O)CCc2ccc(Oc3cc([N+](=O)[O-])cc([N+](=O)[O-])c3)cc2)CC1	0	0	?	0	0	0
COc1ccc(/C=C(\NC(=O)c2cccs2)C(=O)NN)cc1OC	0	0	0	52.0	0	0
COc1ccc(-n2c(SCC(=O)Nc3cc(C)on3)nc3c(c2=O)SCC3)cc1	0	0	0	0	0	0
CCOc1ccccc1N1CCN(C(=O)C2c3ccccc3Oc3ccccc32)CC1	0	0	0	50	0	0
O=C(c1ccc([N+](=O)[O-])o1)N1CCc2ccccc2C1	0	0	53	0	0	0
Cc1cc(NS(=O)(=O)c2ccc(NC(=O)CSc3nnc(-c4ccco4)n3Cc3ccco3)cc2)nc(C)n1	0	0	54	0	0	0
Cn1c2c(c(=O)[nH]c1=O)C(c1ccc(O)cc1)C1=C(N2)c2ccccc2C1=O (configuration not stated)	0	0	0	0	25	0
COc1ccc(NC(=O)Nc2ccc3c(c2)CCC3)c(OC)c1	0	57	0	0	0	0
CC(=O)c1c(C)[nH]c(C(=O)OCC(=O)c2ccc(Br)cc2)c1C	-	0	-	-	0	-
COc1ccc(C(C)C)cc1-c1cncc(NC(C)=O)n1	-	-	-	-	0	-
CCc1nnc(NC(=O)CCC(=O)N2CCN(c3cc(Cl)ccc3C)CC2)s1	0	0	0	0	0	0
CC(C)(C)OC(=O)NCCCCCNC(=O)c1nc[nH]c1C(=O)NCCCCCNC(=O)OC(C)(C)C	-	0	44.9	-	0	-
SMILES	SARS 3CLpro inh	MazF activator	PfHsp40 rescue	VHR inh abs	BH1578 lux ind	BJeLR viability
COc1cc(CNC[C@H]2O[C@@H](n3cc(C)c(=O)[nH]c3=O)C[C@@H]2O)ccc1OCc1cccc(Cl)c1	-	0	-	-	0	-
CCc1nc(N2CCN(C(=O)c3ccco3)CC2)c2c3c(sc2n1)CCCC3	0	0	0	0	0	0
CCOC(=O)C1CCN(C(C(=O)Nc2ccc3c(c2)OCCO3)c2ccccc2)CC1 (configuration not stated)	0	0	0	53	-	0
Cc1ccccc1C(=O)Nc1ccnn1C1CCN(Cc2ccccn2)CC1	0	0	0	0	0	0
Cc1ccc(O)c(CN(C)Cc2cc(C)ccc2O)c1	-	0	0	-	0	-
CCC(CC)C(=O)N(C)c1c(C)nc2c(OCc3ccccc3C(=O)OC)cccn12	-	-	-	-	0	-
Cc1noc(C)c1NC(=O)N(C)C[C@H]1OCc2cnnn2CCCC(=O)N([C@H](C)CO)C[C@@H]1C	-	0	-	-	0	-
O=C(Nc1nnc(-c2ccc(F)cc2)o1)c1ccc(S(=O)(=O)N2CCOCC2)cc1	0	0	0	0	25	0
COc1ccccc1N1C(=O)C(Cl)=C(Nc2ccccc2O)C1=O	0	0	92	0	0	0
Cc1onc(-c2ccccc2)c1C(=O)NCc1ccc2c(c1)OCO2	0	0	0	0	0	0
COc1ccc(/C=N/NC(=S)SC)cc1OC	0	0	0	0	-	0
Cc1ccc2c(Cl)c(C(=O)N/N=C/c3cccn3C)sc2c1	0	71	0	0	0	0
COc1ccc(S(=O)(=O)N2CCN(Cc3ccc(OC)c(OC)c3)CC2)cc1	0	0	0	51.3	0	0
COc1cc([C@@H]2c3cc4c(cc3[C@@H](O[C@@H]3O[C@@H]5CO[C@@H](C)O[C@H]5[C@H](O)[C@H]3O)[C@H]3COC(=O)[C@H]23)OCO4)cc(OC)c1O	-	0	0	-	0	0
CC(C)Oc1ccc(C2CC(=O)N(C)C2=O)cc1 (configuration not stated)	0	0	0	0	0	0
O=C(NCc1ccc(Cl)cc1)C(=O)N/N=C/c1ccc(Br)cc1	0	0	0	52	0	0
CCCc1cc(=O)n(-c2nc3ccccc3s2)[nH]1	0	0	0	0	0	0
Nc1ccc2c(c1)C(=O)C(=O)c1ccccc1-2	0	0	0	0	0	114
O=C(O)c1cccc(-c2ccc(/C=c3/sc4nc5ccccc5n4c3=O)o2)c1	0	580.8	0	-	0	0
CCc1ccc(NC(=O)CN(C(=O)N2CCN(CC)CC2)S(=O)(=O)c2ccc(C)cc2)cc1	-	0	0	-	0	0
CCOC(=O)Cc1cc(=O)n(-c2nc3ccccc3s2)[nH]1	0	0	140	0	0	0
CCOC(=O)C1CCCN(Cc2ccc(OCc3ccccc3)cc2)C1 (configuration not stated)	0	0	0	0	0	0
COc1ccc(C(=O)NC(=S)NNC(=O)[C@H]2C[C@@H]2c2ccccc2)cc1OC	0	0	65.7	0	0	0
Cc1nn(-c2ccccc2)c(Cl)c1C(=O)NCC1CCCO1 (configuration not stated)	-	0	0	-	0	-
CCC(C)C(=O)OCC1(c2ccc(C)cc2OC(=O)C(C)C)CO1 (configuration not stated)	-	0	0	0	0	53
CN1C2CCC1/C(=C\c1ccc(F)cc1)C(=O)/C2=C/c1ccc(F)cc1	0	0	0	0	0	0
CC(C)CNc1ncnc2c1ncn2[C@H]1CN(Cc2ccc(C(=O)O)cc2)C[C@@H](CO)O1	-	-	-	-	0	-
O=c1c(CO)cc(CO)cc(CO)c1O	0	0	422	0	0	0
O=C(CSc1nnc(-c2ccccc2)o1)Nc1ccccc1F	0	0	0	0	0	0
CCOC(=O)c1c(-c2ccccc2)nc2ccc(C)cn12	0	0	206.6	0	0	0

High-throughput results from PubChem BioAssay.
